Results on 54 compounds are retold here after paper PMC4336329 (PLoS ONE, 2015).

The structures appear in SMILES notation. Screen size: about 310,000 compounds; about 14,000 (4.5%) showed an effect of 50% or more. Effects have a minus sign here. What follows is part of a selection rich in strong results, with near analogues and random picks from the rest.
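Also: peak tail current of the secondary pulse compared with the same well before compound.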

human ether-à-go-go-related gene (hERG) potassium channel, sequence (Q12809 whole entry, looked up): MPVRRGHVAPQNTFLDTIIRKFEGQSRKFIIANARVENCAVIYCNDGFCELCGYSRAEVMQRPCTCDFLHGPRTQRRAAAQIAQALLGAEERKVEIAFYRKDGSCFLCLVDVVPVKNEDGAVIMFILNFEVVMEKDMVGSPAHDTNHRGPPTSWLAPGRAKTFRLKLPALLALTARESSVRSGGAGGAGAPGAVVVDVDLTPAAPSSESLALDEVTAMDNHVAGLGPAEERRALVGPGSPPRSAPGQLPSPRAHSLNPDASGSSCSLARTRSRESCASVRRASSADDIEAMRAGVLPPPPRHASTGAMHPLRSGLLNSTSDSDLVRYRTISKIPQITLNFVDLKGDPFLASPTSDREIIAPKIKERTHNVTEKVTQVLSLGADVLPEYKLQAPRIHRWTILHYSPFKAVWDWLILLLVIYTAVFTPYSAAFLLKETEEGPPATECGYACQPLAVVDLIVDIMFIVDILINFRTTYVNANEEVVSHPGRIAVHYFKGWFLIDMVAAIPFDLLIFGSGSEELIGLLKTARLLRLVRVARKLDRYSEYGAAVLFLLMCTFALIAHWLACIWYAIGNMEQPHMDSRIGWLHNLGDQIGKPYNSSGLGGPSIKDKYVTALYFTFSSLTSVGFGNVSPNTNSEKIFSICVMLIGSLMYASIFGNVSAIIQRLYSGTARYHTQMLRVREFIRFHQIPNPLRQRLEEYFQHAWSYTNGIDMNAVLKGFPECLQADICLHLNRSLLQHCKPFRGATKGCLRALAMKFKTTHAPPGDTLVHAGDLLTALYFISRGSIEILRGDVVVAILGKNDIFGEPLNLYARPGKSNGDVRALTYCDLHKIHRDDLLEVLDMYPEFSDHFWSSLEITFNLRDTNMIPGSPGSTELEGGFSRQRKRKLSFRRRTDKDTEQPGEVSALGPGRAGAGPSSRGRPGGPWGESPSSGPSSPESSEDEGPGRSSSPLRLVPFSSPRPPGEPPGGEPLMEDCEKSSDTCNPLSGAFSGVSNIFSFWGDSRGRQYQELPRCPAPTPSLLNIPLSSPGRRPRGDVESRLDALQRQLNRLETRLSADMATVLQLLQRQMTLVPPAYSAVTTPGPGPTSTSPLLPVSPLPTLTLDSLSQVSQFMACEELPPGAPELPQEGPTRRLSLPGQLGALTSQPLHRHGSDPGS

The assay addresses human ether-à-go-go-related gene (hERG) potassium channel (human, UniProt Q12809). Kind of assay: primary screen, population patch clamp on CHO cells stably expressing hERG; higher = less effect of the substance.
In the case of `COC(=O)c1cn(CC(=O)N2CCCCCC2)c2ccccc12`, the “hERG current change (%, negative = inhibition) at 10uM” value is given as -40.1%.
For `O=C(N/N=C/c1ccccc1)c1ccc(N2CCCC2=O)cc1`, the “hERG current change (%, negative = inhibition) at 10uM” value is given as 5.87%.
The figure for `CC1(C)CC(=O)C2=C(C1)N(CCN1CCOCC1)C1=C(C(=O)CC(C)(C)C1)C2c1cccc(F)c1` is -33.5%.
The figure for `Oc1ccc(-c2cccc(-c3ccc(O)cc3)c2)cc1` is 3.27%.
Take `CCOC(=O)N1CCN(c2ccc(C(F)(F)F)cn2)CC1`: the “hERG current change (%, negative = inhibition) at 10uM” value is -4.3%.
To `CCO[C@@H]1OC(C(=O)N2CCN(Cc3ccccc3)CC2)=C[C@H](c2cn(C(C)=O)c3ccccc23)[C@H]1CCCO` belongs -37.9%.
The figure for `CN(C)C(CNC(=O)CCCN1C(=O)c2cccc3cccc(c23)C1=O)c1ccccc1` (stereo not drawn) is -46.2%.
The figure for `CCN(CC)CCCSc1nc2ccccc2s1.O=C(O)C(=O)O` is -31.9%; for `O=C(C[n+]1ccccc1)Nc1c(Cl)cc(Cl)cc1Cl.[Cl-]` it is 13.1%.
`Cc1cc(C)c(CSc2ncc(-c3ccc([N+](=O)[O-])cc3)[nH]2)c(C)c1`: the “hERG current change (%, negative = inhibition) at 10uM” value was -10.2%.
The figure for `O=C(CCNS(=O)(=O)c1ccccc1)Nc1ccc(Cl)cc1C(=O)c1ccccc1` is -32.9%; for `Cc1ccc2nc(Nc3ccc(C)c(C)c3)c3nncn3c2c1` it is 14.5%; for `OC(CN1CCN(c2ncc(C(F)(F)F)cc2Cl)CC1)c1ccccc1` (stereo not drawn) it is -58%.
For the compound `O=C1NCN(c2ccccc2)C12CCNCC2`, the “hERG current change (%, negative = inhibition) at 10uM” value was found to be 3.05%.
The figure for `Cc1cc(C)n(-c2cc(N3CCN(C(=O)c4cccc(F)c4)CC3)ccc2[N+](=O)[O-])n1` is -67.9%.
The figure for `CS(=O)(=O)c1cccc(C(=O)N(CCc2ccccc2)Cc2cccs2)c1` is -48.6%; for `COC(=O)Cc1[nH]n(-c2nc3ccccc3s2)c(=O)c1C(C)=Nc1ccc(C)cc1` it is 5.94%; for `CCc1ccc(CN2CCN(Cc3ccc(SC)cc3)CC2)cc1.O=C(O)C(=O)O` it is -67.9%.
To `Cc1ccc(OCCC(=O)OCC(=O)Nc2cc(S(=O)(=O)N(C)C)ccc2C)cc1` belongs -26.6%; to `CCN(CC)CCNC(C(=O)Nc1cccc(C(C)=O)c1)c1ccccc1.O=C(O)C(=O)O` (stereo not drawn), -79.1%.
For the compound `COc1cc(CN2CCN(C(=O)c3ccccc3F)CC2)cc(OC)c1OC.O=C(O)C(=O)O`, the “hERG current change (%, negative = inhibition) at 10uM” value is recorded as 6.56%.
Take `CC12CCC(=O)N1C(C(=O)OCc1c(Cl)cccc1Cl)CS2` (stereo not drawn): the “hERG current change (%, negative = inhibition) at 10uM” value was determined as -4.54%.
For `Fc1ccccc1COc1ccc(/C=N/n2cnnc2)cc1`, the “hERG current change (%, negative = inhibition) at 10uM” value is -12.2%.
The figure for `CC1CCN(S(=O)(=O)c2ccccc2)CC1` is -3.32%.
The figure for `Cc1cc(=O)oc2cc(OCC(=O)N/N=C/c3ccccc3O)ccc12` is 23.9%; for `O=[N+]([O-])c1cccc(Nc2c3ccccc3nc3ccccc23)c1` it is -11.5%; for `O=C(NNC(=O)c1ccc(Cl)c([N+](=O)[O-])c1)c1ccncc1` it is 13.2%.
On to `COC(=O)c1ccc(C(=S)N2CCCCC2)cc1`, for which the “hERG current change (%, negative = inhibition) at 10uM” value is reported as 8.89%.
The figure for `CC(O)CN(Cc1ccc(Cl)cc1)CC(C)O` (stereo not drawn) is 7.61%.
The figure for `Cc1sc2ncnc(N3CCN(CCOc4ccc(Cl)cc4)CC3)c2c1C` is -9.02%; for `C/C=C/c1ccc(OCCCNC(C)CC)c(OC)c1.O=C(O)C(=O)O` (stereo not drawn) it is -14%.
To `COc1ccccc1-c1cc2nc(C)c(CCC(=O)NC(C)CCc3ccco3)c(C)n2n1` (stereo not drawn) belongs -62.5%.
In the case of `Cc1nnsc1C(=O)N1CCCC(N2CCN(c3cccc(C(F)(F)F)c3)CC2)C1` (stereo not drawn), the “hERG current change (%, negative = inhibition) at 10uM” value was found to be -26.8%.
In the case of `CCOC(=O)N1CCN(C(=O)C(CC(C)C)NS(=O)(=O)c2ccc3c(c2)oc(=O)n3C)CC1` (stereo not drawn), the “hERG current change (%, negative = inhibition) at 10uM” value is recorded as -12.4%.
To `O=C(COC(=O)c1ccc(S(=O)(=O)N2CCOCC2)cc1)NC1CCCCCCC1` belongs 12.2%; to `O=C(Cn1ncc2c([nH]c3ccccc32)c1=O)NCC1CCN(Cc2ccccc2F)CC1`, -44.2%.
Regarding `O=C(NCCCN1CCOCC1)c1ccccc1NS(=O)(=O)c1ccc(Br)cc1`, the “hERG current change (%, negative = inhibition) at 10uM” value was -56.1%.
To `COc1ccc(Cl)cc1NC(=O)CN(C)C(=O)C1CC(=O)N(Cc2ccc(C)cc2)C1` (stereo not drawn) belongs -50%; to `CC(C)C(NS(=O)(=O)c1cccs1)C(=O)NCc1ccccc1Cl` (stereo not drawn), 0.166%.
To `CN(C)S(=O)(=O)N1CCN(CC(=O)Nc2ccc(F)cc2)CC1` belongs -69.7%; to `Cc1nc2c(-c3ccccc3)cnn2c(N2CCOCC2)c1C`, 11.8%.
The figure for `O=C(N/N=C/c1cccc(Br)c1)c1ccc(N2CCCC2=O)cc1` is -57.6%; for `O=C(COc1ccccc1)NC1CCCCCCC1` it is -4.51%.
Take `O=C(OCC(=O)N1CCN(C(=O)c2ccco2)CC1)c1ccccc1Cc1ccccc1`: the “hERG current change (%, negative = inhibition) at 10uM” value is on record as -56.3%.
With `COc1cc([N+](=O)[O-])ccc1NC(=O)Cc1ccc(F)cc1`, the “hERG current change (%, negative = inhibition) at 10uM” value is 0.277%.
As for `CSCCC(NS(=O)(=O)c1ccc(C)cc1)C(=O)Nc1ccc(C)cn1` (stereo not drawn), the “hERG current change (%, negative = inhibition) at 10uM” value was 2.68%.
To `CCOC(=O)C1CCCN(C/C=C/c2ccccc2)C1` (stereo not drawn) belongs -24.5%; to `Cc1ccc(NC(=S)N2CCN(C(=O)C3CCCO3)CC2)cc1` (stereo not drawn), 17.8%; to `Cc1ccc(NC(=O)C(c2ccccc2)N2CCN(C(=O)c3ccco3)CC2)cc1Cl` (stereo not drawn), -21.3%.
As for `Cc1ccc(Cl)cc1N1CCN(C(=O)c2cc3c(=O)[nH]c4ccccc4c3n2C)CC1`, the “hERG current change (%, negative = inhibition) at 10uM” value is recorded as 8.91%.
To `CC(C)OCCCNC(=O)c1cccs1` belongs -9.39%.
To `O=C(C[n+]1cc(-c2ccc(Cl)cc2)n2c1CCC2)Nc1nc(-c2ccc(F)cc2)cs1.[Cl-]` belongs -48.4%.
To `O=C(c1ccco1)N1CCCN(Cc2nc(Cc3ccccc3)no2)CC1` belongs -25.8%; to `COC(=O)c1cc(C(=O)c2ccc(Cl)cc2Cl)cn1C`, -16.4%.
